These results are taken from PubChem BioAssay AID743286 (National Center for Advancing Translational Sciences (NCATS), 2014).

About 340 (31%) of roughly 1,100 compounds were called active. Not shown: some 40% with an inconclusive outcome. Not all results are given here. A number with no mark means an inactive call. Calls come from the whole dose curve; as a rule, active = well fitted inhibition curve with a large enough effect; inconclusive = small, poorly fitted or top-dose-only effect; inactive = flat fitted curve, though single readings scatter.
% is set by controls: 0 for no effect and ±100 for the full control effect; potency is the fitted concentration of half-maximal effect.

Sequence of Phosphatidylinositol 5-phosphate 4-kinase type-2 alpha (Homo sapiens) (P48426 whole entry, looked up): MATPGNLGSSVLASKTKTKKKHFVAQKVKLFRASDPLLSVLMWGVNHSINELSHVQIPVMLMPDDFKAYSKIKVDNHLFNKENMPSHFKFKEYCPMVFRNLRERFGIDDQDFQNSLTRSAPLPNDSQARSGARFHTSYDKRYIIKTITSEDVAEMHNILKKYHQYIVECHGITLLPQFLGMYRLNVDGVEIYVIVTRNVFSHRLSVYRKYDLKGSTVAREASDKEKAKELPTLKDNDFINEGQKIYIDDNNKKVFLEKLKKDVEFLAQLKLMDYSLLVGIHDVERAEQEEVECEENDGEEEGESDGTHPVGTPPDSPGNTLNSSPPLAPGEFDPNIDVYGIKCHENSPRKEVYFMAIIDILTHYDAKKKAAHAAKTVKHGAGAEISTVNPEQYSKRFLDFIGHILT

For this assay, the target named is Phosphatidylinositol 5-phosphate 4-kinase type-2 alpha (Homo sapiens) (UniProt P48426). As to the kind of experiment: qHTS for Inhibitors of PI5P4K: Confirmation in Primary Assay. Note: nearly all actives have a fitted effect of over 65% in size. Particulars: PI5P4Kalpha enzyme, ADP-Glo luminescence, 60 min; series mostly up to 76.9 µM; activity change, negative = inhibition: at the top concentration. The essentials:
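ADP-Glo luminescence end-point quantified ADP produced by PI5P4Kα after 60 min at room temperature with 5 microM ATP. Buffer: HEPES pH 7.4, EGTA, 0.1% CHAPS, 5% DMSO final; compounds added before ATP.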
Turning to `CCOc1ccc(OCc2ccc(C(=O)N3CCOCC3)cc2)cc1`, the “activity change, negative = inhibition” value was -13.7%. On the same count and under the same terms, for `CCC(C)c1nc2ccsc2c(N2CCOC2=O)c1-c1ccccc1` (stereo not given) the value was 2.12%; for `Cc1cccnc1NC(=O)CSc1nnc(COc2ccc(C(C)C)cc2)n1C`, 0.341%. In the case of `CC(=O)Nc1ccc(NC(=S)Nc2ccc(Br)cc2)cc1`, the “activity change, negative = inhibition” value is 2.77%. Regarding `COc1ccc(N(C(=O)c2ccccc2)S(=O)(=O)c2cccs2)cc1`, the “activity change, negative = inhibition” value is -2.58%. For the molecule `O=C(Cn1cncn1)NCc1ccccc1Br`, the “activity change, negative = inhibition” value was -17.6%. Turning to `CCC(c1nnnn1Cc1ccco1)N(CCc1ccccc1)Cc1cc2ccc(OC)cc2[nH]c1=O` (stereo not given), the “activity change, negative = inhibition” value was 2.22%.

Consider `O=C(NCc1ccco1)c1ccc([N+](=O)[O-])o1`, for which the Potency is 31.6 µM (active).

As for `CCOC(=O)c1cnc2cc(C)ccn2c1=O`, the “activity change, negative = inhibition” value was 0.0355%. As for `Cc1ccc(C(c2cc(Cl)c3cccnc3c2O)N2CCN(C)CC2)cc1` (stereo not given), the Potency is 15.8 µM (active). Regarding `NC(=O)c1c(NC(=O)c2cc3ccccc3o2)sc2c1CCC2`, the Potency is 31.6 µM (active). Consider `Cc1sc(NC(=O)c2sc3nc4c(C)cccc4cc3c2N)c(C#N)c1C`, for which the Potency is 11.2 µM (active). Still for that read-out and setting: for `COc1cc(C(=O)Nc2scc(-c3ccc(C)cc3)c2C(=O)O)cc(OC)c1OC` the value was 3.55 µM (active); for `O=C(NCc1cc([N+](=O)[O-])ccc1O)c1cccc(NS(=O)(=O)c2ccccc2)c1`, 14.1 µM (active). With `CCc1nnc(NC(=O)CSc2sc3c(O)cc(=O)[nH]c3c2C#N)s1`, the Potency was 12.6 µM (active).

Regarding `O=C(Nc1cccc2cccnc12)c1csc(COCCO)n1`, the “activity change, negative = inhibition” value is -0.498%.

Regarding `CC1CCCC(C)N1C(=O)COC(=O)CNC(=O)c1ccccc1` (stereo not given), the “activity change, negative = inhibition” value was 0.689%. With `C[C@H](CO)N1C[C@H](C)[C@@H](CN(C)S(=O)(=O)c2ccc3c(c2)OCCCO3)OCc2cnnn2CCCC1=O`, the “activity change, negative = inhibition” value is 0.696%.

As for `O=C(NCCN1CCN(c2ccccc2)CC1)C1CCCN(S(=O)(=O)c2cnc[nH]2)C1` (stereo not given), the “activity change, negative = inhibition” value was 3.17%.

Turning to `CC(C)(C)c1ccc(NC(=O)C2=CC=CN3CCS(=O)(=O)N=C23)cc1`, the “activity change, negative = inhibition” value is 8.13%. `CCCN(C(=O)c1cccc(-n2cccc2)c1)c1c(N)n(Cc2ccccc2)c(=O)[nH]c1=O`: the Potency is 7.08 µM (active). On to `COc1ccc(NC(=O)CN(C)C(=O)c2cc(-c3ccco3)nc3ccccc23)cc1`, for which the Potency is 5.01 µM (active). In the case of `O=C(NC(c1ccc(Cl)cc1)c1cc(Cl)c2cccnc2c1O)c1cccnc1` (stereo not given), the Potency was 22.4 µM (active). Take `CC(=O)NC(c1ccc(C)cc1)c1cc([N+](=O)[O-])c2cccnc2c1O` (stereo not given): the “activity change, negative = inhibition” value is -13.1%.

As for `O=C(c1cccc(-n2cccc2)c1)N1CCN(S(=O)(=O)c2ccccc2)CC1`, the Potency is 3.98 µM (active). In the case of `O=C(Nc1ccc2c(c1)OCCO2)c1ccccc1F`, the “activity change, negative = inhibition” value was -15.9%.

`O=S(=O)(Nc1ccc(-c2nc3cccnc3s2)cc1)c1ccc(Cl)s1`: the Potency is 14.1 µM (active). `O=S(=O)(Nc1ccccc1N1CCCCC1)c1ccc(Cl)s1`: the “activity change, negative = inhibition” value is 13.5%. With `CCO[C@@H]1OC(C(=O)NCc2ccccc2)=C[C@H](C(C)(C)C)[C@H]1CCCO`, the “activity change, negative = inhibition” value is 3.67%. The same measure, in the same setting: for `Cc1nc2ccccc2nc1OCC(=O)NCc1ccc2c(c1)OCO2` the value was -6.61%; for `CN1OC[C@@H]2CN3C(=O)N(c4cccc5ccccc45)c4ccccc4[C@@H]3C[C@@H]21`, -17.2%; for `COc1ccc(Br)cc1C(=O)Nc1cccc(NC(=O)c2ccco2)c1`, -7.07%. For `O=C(OCC(=O)N1CCCCCC1)c1ccc(Cl)c(S(=O)(=O)N2CCCC2)c1`, the “activity change, negative = inhibition” value is -7.9%. On to `Cc1ccnc2nc(C(=O)OCC(=O)NC3CCCC(C)C3C)nn12` (stereo not given), for which the “activity change, negative = inhibition” value is 5.28%. As to `O=c1c2c3c(sc2[nH]c(=S)n1Cc1ccco1)CCC3`, the Potency is 7.08 µM (active).

For `CCS(=O)(=O)Nc1ccc(-c2nc3cccnc3s2)cc1`, the Potency is 22.4 µM (active). Take `COc1cc(Cl)c(C)cc1NC(=O)CSc1sc2c(O)cc(=O)[nH]c2c1C#N`: the Potency is 5.01 µM (active). Take `N#Cc1c(SCC(=O)Nc2nccs2)sc2c(O)cc(=O)[nH]c12`: the Potency is 15.8 µM (active).

Regarding `COc1ccc(C(=O)N2CCC2(C)C(=O)O)cc1F` (stereo not given), the “activity change, negative = inhibition” value was -4.7%. With `O=C(CSc1n[nH]c(-c2cccnc2)n1)OC1CCCCC1`, the “activity change, negative = inhibition” value was -6.36%. Consider `COc1cccc(CNc2nc(NC(C)C)nc3ccsc23)c1`, for which the “activity change, negative = inhibition” value was 0.0638%.

`O=C(O)C1Nc2c(Cl)cc(Cl)c(Cl)c2C2C=CCC12` (stereo not given): the Potency was 8.91 µM (active).

For `O=c1oc2cc(O)ccc2cc1-c1ccc(F)cc1`, the “activity change, negative = inhibition” value was -21.3%. Turning to `CCn1c(SCc2nc3sc(C(=O)O)c(C)c3c(=O)[nH]2)nc2ccccc21`, the Potency is 12.6 µM (active). With `COc1cccc(C2CC(=O)N3CN(c4cccc(Cl)c4C)CSC3=C2C#N)c1OC` (stereo not given), the Potency is 39.8 µM (active). As to `CCNC(=O)COC(=O)c1cc(-c2ccco2)nc2ccccc12`, the Potency is 14.1 µM (active). In the case of `O=C(NCC1CCCCC1)c1cccc([N+](=O)[O-])c1`, the “activity change, negative = inhibition” value is -1.06%. For the molecule `Cc1ccc(NC(=O)Nc2cccs2)cc1`, the “activity change, negative = inhibition” value was -9.22%.

In the case of `O=S(=O)(c1ccc(Br)cc1)N1CCCc2ccccc21`, the “activity change, negative = inhibition” value was 7.69%. For `Nc1nc(Nc2ccccc2)sc1C(=O)c1ccccc1`, the Potency is 7.94 µM (active). For `COc1cccc(CNS(=O)(=O)c2ccccc2Br)c1OC`, the “activity change, negative = inhibition” value is -0.448%. For the molecule `Cc1ccc2c(CC(=O)OCC(=O)N(CC(C)C)c3c(N)n(Cc4ccccc4)c(=O)[nH]c3=O)coc2c1`, the “activity change, negative = inhibition” value was -22.2%. For `Oc1c(C(c2ccccc2)N2CCOCC2)ccc2ccccc12` (stereo not given), the Potency was 3.98 µM (active).

In the case of `CN(CC(=O)Nc1c(Cl)cccc1Cl)C(=O)c1cccc(-n2cccc2)c1`, the Potency was 14.1 µM (active). Take `COC(=O)c1c[nH]c(=O)c2ccccc12`: the “activity change, negative = inhibition” value is 3.61%. On the same count and under the same terms, for `CCOC(=O)N1CCN(C(=O)CCS(=O)(=O)c2ccc3c(c2)CCN3C(=O)CC)CC1` the value was 4.08%.

Take `O=[N+]([O-])c1ccc(-c2cc(-c3ccc(Cl)cc3)n[nH]2)cc1`: the “activity change, negative = inhibition” value was -12.7%. Still for that read-out and setting: then `O=C(CCN1CCc2ccccc2C(c2ccccc2)C1)c1ccc2c(c1)OCCO2` (stereo not given), with 2.85%. As to `Clc1ccc2nc(CSc3nc4ccccc4o3)cn2c1`, the “activity change, negative = inhibition” value is 3.79%. For the molecule `Cc1ccc(Nc2nc(NCc3ccco3)c3ccccc3n2)cc1`, the Potency was 35.5 µM (active).

Consider `COc1ccccc1NC(=O)CSc1sc2c(O)cc(=O)[nH]c2c1C#N`, for which the Potency is 10 µM (active). Regarding `OC(c1ccc(Cl)c(F)c1)c1ncc(-c2ccc(Oc3ccccc3)cc2)[nH]1` (stereo not given), the “activity change, negative = inhibition” value is -11.5%. Consider `CCOC(=O)Nc1ccc(NCc2ccc(F)cc2)nc1N`, for which the Potency was 31.6 µM (active). For `Cc1cccc(-n2c(SCC(N)=O)nc3c(c2=O)C2(CCCC2)Cc2ccccc2-3)c1`, the “activity change, negative = inhibition” value was 3.23%. For the molecule `O=C1NC(c2cc(Cl)cc([N+](=O)[O-])c2O)Nc2ccccc21` (stereo not given), the Potency was 8.91 µM (active).
